Bioassay records: PubChem, NMMLSC
MEP2-GFP yeast = yeast TOR pathway MEP2-GFP modulation. S. cerevisiae MEP2-GFP strain, flow cytometry GFP, 3 h; 100% = DMSO control level. AID 2016. 330,000 tested, 0.51% active. GFP response vs DMSO, % at 10 µM;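 active = GFP response versus DMSO above a set limit, roughly screen mean plus 3 SD, cut at about 180% in these data; inconclusive = fewer than 70 cells counted for a yeast strain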;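 also: median GFP fluorescence of the barcode-gated MEP2-GFP cells per well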
RPL19A-GFP yeast = alters RPL19A-GFP fluorescence in TOR pathway yeast screen; S. cerevisiae RPL19A-GFP strain, flow cytometry, 3 h; active compounds read low; percent response vs DMSO, % at 10 µM; 330,000 tested, 0.3% active;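 active = percent response vs DMSO below 50%; inconclusive = fewer than 70 events counted for the yeast strain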;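 also: median channel GFP fluorescence of the barcoded RPL19A-GFP strain; lower means less RPL19A-GFP as with rapamycin TOR inhibition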
LAP4-GFP MLPCN = modulators of TOR pathway LAP4-GFP in S. cerevisiae | S. cerevisiae LAP4-GFP multiplex, flow cytometry GFP, 3 h; median GFP as percent of DMSO wells | GFP response vs DMSO, % at 10 µM | 320,000 tested, 0.34% active | AID 2023;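 active = GFP response vs DMSO above a set limit, about the screen mean plus 3 SD, cut at about 150% in these data; inconclusive = under 70 cell events counted for the yeast strain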
CIT2 TOR yeast = alters CIT2-GFP fluorescence in TOR pathway yeast screen | S. cerevisiae CIT2-GFP strain, flow cytometry, 3 h; 100 means same as DMSO wells | GFP response vs DMSO, % at 10 µM | 320,000 tested, 0.065% active;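 active = GFP response relative to DMSO above a set limit, near the screen mean plus 3 SD, cut at about 150% in these data; inconclusive = Fewer than 70 cells measured for a yeast strain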;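 also: ratio of well median GFP fluorescence to mean of DMSO wells on the plate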
AGP1-GFP MLPCN = modulators of TOR pathway AGP1-GFP in S. cerevisiae; S. cerevisiae AGP1-GFP multiplex flow cytometry, 3 h; GFP as percent of DMSO wells; GFP response vs DMSO, % at 10 µM; 320,000 tested, 0.02% active; AID 2066;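 active = GFP response relative to DMSO above a set limit, near screen average plus 3 SD, cut at about 150% in these data; inconclusive = fewer than 70 cells counted for the yeast strain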;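 also: median GFP channel fluorescence of the gated AGP1 strain per well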
A number is an active result; - = inactive; ? = inconclusive; . = not tested or not shown; + = active, no number; ! = not confirmed by another sample; [ ] = another dose, or the depositor's remark. A selection: hits, their analogues and other compounds. The true share with any hit is near 0.92%.

SMILES | MEP2-GFP yeast | RPL19A-GFP yeast | LAP4-GFP MLPCN | CIT2 TOR yeast | AGP1-GFP MLPCN
CC(C)c1nnc(-c2ccc(Cl)cc2)c(N(C)C)n1 | 220 | - | - | - | .
C1CCN(c2nc(N3CCCCC3)nc(N3CCNCC3)n2)CC1 | 218[may fluoresce violet] | - | - | ? | -
C#CCOCCOCCOCCNc1nc(N2CCN(C(=O)CCCCCCCCCCNC(=O)[C@H]([C@@H](C)CC)n3cc(CCCCCN)nn3)CC2)nc(N2CCN(C(=O)CCCCCCCCCCNC(=O)[C@@H]([C@H](C)O)n3cc(C)nn3)CC2)n1 | - | - | - | - | -
CC(C)=NOC(=O)c1c(C)noc1-c1snnc1C | 603.0[may fluoresce violet] | - | - | ? | -
COc1cc2c(cc1OC)CN(C(=O)NS(=O)(=O)c1ccc(C)cc1)CC2 | 582[may fluoresce violet] | 47[may fluoresce violet] | - | ? | -
COc1ccc(Nc2cc(C(=O)NCCCN3CCN(C)CC3)c3ccccc3n2)c(OC)c1 | 772.4[may fluoresce violet] | 44.1[may fluoresce violet] | - | ? | ?
COc1cccc2c1C(=O)c1c(O)c3c(c(O)c1C2=O)C[C@@](O)(C(=O)CO)C[C@@H]3O[C@H]1C[C@H](N)[C@@H](O)[C@H](C)O1 | - | - | - | - | -
CNC(=O)C(=O)NCC1CCCN1S(=O)(=O)c1cccs1 (stereo unspecified) | - | - | - | - | -
CCN(CC(=O)Nc1ccccc1OC)C(=O)CSCc1c(C)noc1C | - | - | - | - | -
Cc1cc(C(=O)NNC(=O)c2c(-c3c(Cl)cccc3Cl)noc2C)no1 | - | - | - | 150.4[may fluoresce green] | -
Cc1nn(-c2ccccc2)c(Cl)c1/C=N/Nc1nc2ccccc2n1C | - | - | - | - | -
CCc1cccc(CC)c1-n1c(SCC(=O)N2CCc3ccccc3C2)nnc1-c1cccnc1 | - | - | - | - | -
O=C(NCc1cccs1)c1cc(-c2ccccc2)nc2ccccc12 | - | - | - | - | -
CCOC(=O)C1CCN(C(=O)c2cc3c(=O)n4ccccc4nc3s2)CC1 | - | - | - | - | -
O=C(NN1C(=O)/C(=C\c2ccc(O)c([N+](=O)[O-])c2)SC1=S)c1ccccc1Cl | 175 | - | 154 | - | -
CCOc1ccc(S(=O)(=O)N2CCC(C(=O)N3CCN(c4ccccc4F)CC3)CC2)cc1C | - | - | - | - | -
CCCCOc1ccc(C(=O)NCC(=O)NNC(=O)c2ccco2)cc1 | - | - | - | - | -
CC(=O)Nc1ccc(C2CC(c3ccc(Cl)cc3)=NN2c2ccccc2)cc1 (stereo unspecified) | 180.6[may fluoresce violet] | - | - | ? | -
CC1Oc2ccccc2N(CC(=O)NCCN2CCOCC2)C1=O (stereo unspecified) | - | - | - | - | -
CCOc1ccc(NC(=O)C/C(C)=N/NC(=O)COc2ccc(Br)cc2C)cc1 | 252.1[may fluoresce violet] | - | - | ? | -
COc1ccc2c(c1)C=Cc1ccccc1O2 | - | - | 150.1 | - | -
CCCCNC(=O)n1c(SC)nc2ccccc21 | 379[may fluoresce violet] | - | - | ? | -
O=C(Nc1ccccc1F)c1oc2ccccc2c1NC(=O)C1CC1 | 308.5[may fluoresce violet] | 43.1[may fluoresce violet] | - | ? | ?
NS(=O)(=O)c1ccc(NC(=O)CN2C(=O)CCC2=O)cc1 | 812.5[may fluoresce violet] | 45.5[may fluoresce violet] | - | ? | -
COc1ccc(C(=O)O/N=C2\C(=O)N(C)c3ccccc32)cc1 | - | - | - | - | -
SMILES | MEP2-GFP yeast | RPL19A-GFP yeast | LAP4-GFP MLPCN | CIT2 TOR yeast | AGP1-GFP MLPCN
CC(Sc1nc(N)cc(=O)[nH]1)C(=O)NNC(=O)c1cccc(Cl)c1 (stereo unspecified) | - | - | - | - | -
COc1ccc(N2CCN(C(=O)CCc3nnc4ccc(N5CCCC5)nn34)CC2)cc1 | 189.7 | - | - | - | -
Cc1nn(Cc2ccc(Cl)cc2)c(=O)n1N(C)c1ncc(C(F)(F)F)cc1Cl | 207.1 | - | - | - | .
Cc1cccc(NC(=O)CN2CCc3cc4c(cc3C2C)OCCCO4)c1 (stereo unspecified) | - | - | - | - | -
COc1ccc(-n2nnnc2SCC(=O)c2ccc(O)c(O)c2)cc1 | 275.8[may fluoresce violet] | 12.3[may fluoresce violet] | ? | ? | ?
Cc1ccc(C(=O)N/C(=C/c2ccc(C(C)C)cc2)C(=O)NCCCN2CCOCC2)cc1 | - | - | - | - | -
O=C1CNC(=O)N1 | 236[may fluoresce violet] | 40[may fluoresce violet] | - | ? | ?
Cc1cccc(Nc2nnc(SCC(=O)c3ccc(O)cc3O)s2)c1 | 332[may fluoresce violet] | 37[may fluoresce violet] | - | ? | -
CC(=O)c1ccccc1NC(=O)COC(=O)c1ccccc1NC(=O)c1ccccc1 | +[may fluoresce green] | - | 986[may fluoresce green] | 720[may fluoresce green] | 224[may fluoresce green]
O=C(Nc1ccc(Cl)cc1)C(Cl)C(=O)c1ccccc1 (stereo unspecified) | - | - | - | - | -
CCC(=O)N1N=C2CC(C)(C)OCC2C1c1ccccc1 (stereo unspecified) | - | - | - | - | -
CCC(=O)NC(c1ccc(C)cc1)c1cc(Cl)c2cccnc2c1O (stereo unspecified) | - | - | - | - | -
COc1cc2c(cc1OC)CN(C(=O)c1ccc(S(=O)(=O)N3CCCC3)cc1)CC2 | - | - | - | - | -
COc1ccc(C2=NN(c3ccc(C=O)cc3)C(c3ccccc3)C2)cc1 (stereo unspecified) | - | - | - | - | -
CCc1cccc(C)c1NC(=O)CN(C)C1=NS(=O)(=O)c2ccccc21 | - | - | - | - | -
O=C(C1CCN(Cc2ccc(F)cc2)CC1)N(CCO)Cc1ccccc1 | 421.8[may fluoresce violet] | - | - | ? | -
CC1C/C(=C/c2ccncc2)C(=O)/C(=C/c2ccncc2)C1 (stereo unspecified) | 389.1[may fluoresce violet] | 37.9[may fluoresce violet] | - | ? | -
CC(Oc1ccc2c3c(c(=O)oc2c1)CCC3)C(=O)NCCN1CCOCC1 (stereo unspecified) | - | - | - | - | -
O=c1c2ccccc2nc(-c2ccccc2)n1CCN1CCOCC1 | - | - | 162.8 | - | -
CC(=O)OCC1=C(C(=O)O)N2C(=O)C(NC(=O)CC(C)c3ccccc3)C2SC1 (stereo unspecified) | - | - | - | - | -
COc1ccccc1C(=O)COC(=O)CNS(=O)(=O)c1ccc(C)c(C)c1 | - | - | - | - | -
Cc1ccc(Cl)cc1N1CCN(C(=O)CSc2ccsc2[N+](=O)[O-])CC1 | 184 | - | - | - | -
CCOC(=O)N1CCN(C(=O)c2cccc(S(=O)(=O)Nc3ccc(Br)cc3)c2)CC1 | - | - | - | - | -
COC(=O)c1ccccc1-c1c2ccc(=N)cc-2oc2cc(N)ccc12 | +[may fluoresce green] | - | +[may fluoresce green] | +[may fluoresce green] | 666.5[may fluoresce green]
CC(=O)NC(c1cc(Cl)c2cccnc2c1O)C(C)C (stereo unspecified) | - | - | - | - | -
SMILES | MEP2-GFP yeast | RPL19A-GFP yeast | LAP4-GFP MLPCN | CIT2 TOR yeast | AGP1-GFP MLPCN
CCCCn1c(N)c(N(CCOC)C(=O)CSc2nnc(C)n2-c2ccc(OC)cc2)c(=O)[nH]c1=O | - | - | - | - | -
O=C1c2ccccc2C(=O)C1c1ccccn1 | - | - | - | - | -
Cc1ccc(C(=O)CCS(=O)(=O)c2ccc(Br)cc2)cc1 | - | - | - | 159.0[may fluoresce green] | -
Cc1cc(=O)oc2c(C(=O)/C=C\c3cccs3)c(O)ccc12 | - | - | 152 | - | -
CN1CCN(CC(=O)Nc2cc(S(=O)(=O)N3CCOCC3)ccc2Cl)CC1 | - | - | - | - | -
NC(=O)C1CCN(c2cc(Cl)ccc2[N+](=O)[O-])CC1 | ? | 41.0[may fluoresce violet] | . | . | .
FC(F)(F)c1ccc(NCCc2ccccc2)nc1 | - | - | - | - | -
COc1ccc(NC(=O)C(=O)NCC2CCCN2S(=O)(=O)c2ccc(C)cc2)cc1 (stereo unspecified) | - | - | - | - | -
